# A549 viability = A549 cytotoxicity, counter-screen for Nrf2 inhibitors. actives 0.16% (n = 390,000). AID 504648. A549 ARE-Fluc cells, CellTiter-Fluor viability, 18-24 h. Potency, µM (highest dose often 46 µM), for the others: at the top dose activity change, negative = cytotoxicity, hits mostly inhibitors; also: % is scaled to controls: 0 for no effect and ±100 for the full control effect
#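 A549 ARE_Fluc cells in 5% FBS OPTI-MEM were exposed to compounds in concentration-response for 18-24 h at 37 deg C. Viability was read by CellTiter-Fluor fluorescence (Ex 405/Em 525) after 30 min, before the luciferase read.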
# Nrf2 ARE act = Nrf2 pathway activation; AREc32 ARE-luciferase reporter (MCF7-derived line), luminescence, 24 h; Potency, µM (doses to about 46.1 µM), for inactives: at the top dose activation, most hits filed as activators; actives 0.31% (n = 410,000); also: % of control where 0% means no effect; nearly all actives have a fitted effect of over 65% in size
#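 For detection, Steady-Glo was added and plates sat 30 min at RT; before that, AREc32_Fluc cells grown overnight in OPTI-MEM/5% FBS had been treated with 23 nL compound for 24 hr at 37 deg C.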
# Nrf2 inh = inhibitors of Nrf2 signaling; A549 ARE-Fluc reporter, luciferase luminescence, 18-24 h; actives 2.1% (n = 360,000); Potency, µM (doses to about 46 µM), without a hit: top-dose activity change, negative = inhibition, hits mostly inhibitors; also: % is scaled to controls: 0 for no effect and ±100 for the full control effect; nearly all actives have a fitted effect of over 60% in size
#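 Quantitative HTS in A549 cells stably bearing an antioxidant response element-firefly luciferase construct. Inhibition of Nrf2-driven transcription was scored by luminescence after 18-24 h of compound exposure at 37 °C.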
# ELG1 DNA repair = inhibitors of ELG1-dependent DNA repair in HEK293T cells. actives 2.3% (n = 330,000). Potency, µM (highest dose often 46.1 µM), inactives show top-dose activity change, negative = inhibition, hits mostly inhibitors. HEK293T ELG1-luciferase reporter, luminescence, 16 h; DNA damage induced by 5-fluorouridine; also: % is scaled to controls: 0 for no effect and ±100 for the full control effect; nearly all actives have a fitted effect of over 55% in size
#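 Reporter activity after DNA damage by 5-fluorouridine is monitored. Compound-treated cells incubate 16 hr at 37 °C, then ONE-Glo is added for 30 min before luminescence reading.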
# IDH1 R132H inh = blocks human mutant IDH1 R132H enzyme; actives 0.093% (n = 390,000); O75874; Potency, µM (highest dose often 76.6 µM), for the others: at the top dose activity change, negative = inhibition, usual class: inhibitors; IDH1-R132H enzyme, NADPH consumption, diaphorase/resazurin fluorescence; also: % is scaled to controls: 0 for no effect and ±100 for the full control effect; nearly all actives have a fitted effect of over 65% in size
# Target sequence (O75874 whole entry R132H, stated change not applied): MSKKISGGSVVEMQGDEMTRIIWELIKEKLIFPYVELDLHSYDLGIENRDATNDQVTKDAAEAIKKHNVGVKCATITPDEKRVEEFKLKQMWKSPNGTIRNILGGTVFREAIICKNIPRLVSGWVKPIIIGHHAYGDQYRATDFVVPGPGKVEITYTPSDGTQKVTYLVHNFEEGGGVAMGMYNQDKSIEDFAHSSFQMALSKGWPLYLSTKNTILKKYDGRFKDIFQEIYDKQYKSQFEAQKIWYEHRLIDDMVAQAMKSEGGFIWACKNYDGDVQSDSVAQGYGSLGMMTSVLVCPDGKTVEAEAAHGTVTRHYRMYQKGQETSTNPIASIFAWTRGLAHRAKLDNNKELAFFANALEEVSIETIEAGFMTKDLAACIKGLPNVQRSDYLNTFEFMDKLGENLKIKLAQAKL
#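 IDH1-R132H (0.5 ug/mL dispensed) in pH 7.5 Tris buffer was preincubated 30 min with compound, then given a substrate mix of 0.016 mM NADPH and 2 mM alpha-KG for 80 min at room temperature; remaining NADPH was read by diaphorase/resazurin fluorescence.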
# Starred values were filed as active, the others as inactive; ? = inconclusive; . = no result given; [ ] = remark or other dose. Only some compounds are listed: those with a hit (about 3.8% of all), similar ones and a draw of the others. Calls follow the shape of the dose curve; as a rule, active = well fitted curve in the direction sought with a large enough effect; inconclusive = small, poorly fitted or top-dose-only effect, or another doubt; inactive = no such curve, though single readings can be large; an effect the other way counts as inactive or inconclusive. Potency is read from the fitted curve at half-maximal effect.
SMILES,A549 viability,Nrf2 ARE act,Nrf2 inh,ELG1 DNA repair,IDH1 R132H inh
O=C(Nc1nc2ccccc2n1CCN1CCOCC1)c1cn(-c2ccccc2)nc1-c1ccccc1,?,-0.3%,20.6µM*,18.4µM*,5.2%
N#Cc1ccc(-c2nc3ccccc3nc2-c2ccccc2)cc1C#N,0.0%,-0.1%,-11.3%,16.4µM*,5.4%
CC1CCC(N2CCN(C(=O)c3ccccc3F)CC2)CC1 (stereo not drawn),6.1%,-1.1%,-1.4%,0.4%,6.9%
CCn1c(=O)c(C(=O)CN2c3ccccc3CC2C)c(N)n(Cc2ccccc2)c1=O (stereo not drawn),-5.9%,0.6%,?,?,4.2%
CCN(CC)C(=O)c1sc2c(c1C)c(=O)n(Cc1ccccc1)c(=O)n2Cc1ccccc1C,-19.9%,5.8%,.,.,-17.5%
O=S(=O)(/C(=C\c1ccc(C(F)(F)F)cc1)c1nc2ccccc2[nH]1)c1ccccc1,?,-2.6%,16.4µM*,.,-15.9%
Cc1cc(/C=C2/SC(=S)N(c3cccc(Cl)c3)C2=O)c(C)n1-c1cccnc1,-14.5%,4.4%,?,.,-0.5%
Cc1ccc(C(=O)NCCc2ccc(F)cc2)s1,0.2%,-0.8%,?,?,7.3%
COc1ccc(C(=O)Nc2ccc(NC(=O)c3cccs3)c(OC)c2)cc1Cl,-17.1%,0.4%,9.2µM*,-10.4%,4.1%
Cc1cccc(OCC(=O)NCc2ccc3c(c2)CCN3C(=O)c2ccccc2)c1,2.8%,2.8%,.,.,-9.7%
CCC(C)NC(=O)C1CCN(C(=O)c2ccc(-n3ccc4ccccc43)s2)CC1 (stereo not drawn),-12.0%,0.9%,?,.,-2.3%
CCC(=O)NCc1cc(-c2nn(C)c(=O)c3ccccc23)ccc1C,-9.0%,3.0%,-43.1%,-5.0%,-2.2%
Cc1nc2ccccc2c(=O)n1-c1ccc(NC(=O)c2ccccc2[N+](=O)[O-])cc1,3.6%,3.7%,.,.,-2.9%
Cc1cccc(-n2ncc(C(=O)NCc3ccc4c(c3)OCO4)c2C2CCN(C(=O)OC(C)(C)C)CC2)c1,-15.6%,0.3%,16.4µM*,.,-4.3%
COc1ccccc1NS(=O)(=O)c1ccc2c(c1)CCC(=O)N2,9.1%,.,2.7%,.,.
CNC(=O)c1c(NC(=O)c2ccc(S(=O)(=O)N3CCCCC3C)cc2)sc2c1CCC2 (stereo not drawn),-1.6%,0.4%,.,.,-11.0%
CCc1c(C)c(C#N)c2[nH]c3ccccc3n2c1=S,?,4.1%,?,?,-2.5%
Cn1nnnc1Sc1ncnc2scc(-c3cccc(N)c3)c12,-1.1%,.,4.5%,.,.
CN(CCCN(Cc1ccc(Cl)cc1)c1ccc(Br)cn1)C(=S)NCCCc1cnc[nH]1,-0.4%,.,?,.,.
COC(=O)c1sccc1NC(=O)c1ccccc1,1.4%,7.08µM*,?,13.2%,1.7%
CCOC(=O)N1CC=C2C(C#N)=C(N)C(C#N)(C#N)[C@H](c3ccccc3OCC)[C@H]2C1,?,8.4%,16.4µM*,11.2%,-19.8%
Cc1nc(SCC(=O)Nc2nc3ccccc3s2)c(C#N)c(C)c1C,14.3%,-2.4%,4.61µM*,5.17µM*,-1.1%
Cc1ccc(Nc2nc(N/N=C/c3c[nH]c4ccccc34)nc(N3CCOCC3)n2)cc1,?,2.5%,-3.0%,16.4µM*,2.1%
COc1ccc(C(=O)Nc2nc3ccccc3s2)c(OC)c1,4.3%,-1.6%,7.31µM*,3.66µM*,11.8%
COc1ccc(C2c3[nH]c4ccccc4c3C[C@H]3C(=O)N(c4ccccc4C(=O)NCCN4CCOCC4)C(=O)N23)cc1 (stereo partly drawn),-1.3%,3.4%,0.5%,?,4.9%
SMILES,A549 viability,Nrf2 ARE act,Nrf2 inh,ELG1 DNA repair,IDH1 R132H inh
N#CC1=C(SCC(=O)c2ccc(Br)cc2)NC2=C(C(=O)CCC2)C1c1ccco1 (stereo not drawn),?,3.4%,18.4µM*,13µM*,-2.8%
Cc1cccc(N2CCN(C(=O)c3c(C)nn(Cc4ccccc4Cl)c3C)CC2)c1C,0.1%,-2.8%,.,20.6µM*,0.9%
COc1ccc(CCNC(=O)[C@H](C)N2C(=O)N3CCc4c([nH]c5ccccc45)[C@@]3(C)C2=O)cc1,-11.6%,-1.3%,14.6µM*,?,-3.9%
Cc1nc2ccccc2c2oc(C(=O)N3CCN(c4ccc([N+](=O)[O-])cc4)CC3)cc12,-6.1%,-0.1%,-7.9%,?,0.0%
O=C(Nc1ccccn1)c1ccc(Cl)c(S(=O)(=O)N2CCc3ccccc32)c1,-22.6%,-0.5%,20.6µM*,?,15.2%
Cc1cccc(OCCn2c(CCNC(=O)C3CCCCC3)nc3ccccc32)c1,-3.0%,.,?,.,.
CCCCN1C(=O)c2ccccc2NC1c1ccc(OC)c(COc2ccc(NC(C)=O)cc2)c1 (stereo not drawn),-0.3%,.,?,.,.
COc1ccc(/C=N/OCC(=O)N=Nc2c(O)[nH]c3ccc(Br)cc23)cc1OC,-3.1%,4.1%,?,13µM*,8.8%
CC[n+]1c(/C=C(/C)SC)sc2ccccc21,?,1.9%,?,2.5%,7.7%
COc1ccccc1N1CCN(C(=O)c2cc3c(=O)n(Cc4ccco4)ccc3nc2C)CC1,2.3%,10.2%,?,.,11.2%
CCc1ccc(-c2nc(CN3CCCC(C(=O)N4CCN(c5cc(Cl)ccc5C)CC4)C3)c(C)o2)cc1 (stereo not drawn),?,5.7%,?,.,?
CCCn1c2c(c(O)c(C(=O)Nc3nccs3)c1=O)CCCC2,-2.0%,2.7%,?,14.8%,-11.8%
CC(=O)n1c(Cl)c(NC(=O)CCl)c2ccccc21,-10.5%,?,?,25.9µM*,3.9%
O=C(c1ccc(CSCc2ccccc2F)o1)N1CCN(c2ccc(N3CCOCC3)nn2)CC1,3.3%,4.9%,-8.1%,18.4µM*,10.7%
COc1ccccc1NC(=O)Cn1c(C)cc(=O)c2cccc(OC)c21,-14.9%,-0.6%,11.6µM*,?,3.2%
CC(=O)OCC(=O)C12OC(C)(C)OC1CC1C3CC=C4CC(O)CCC4(C)C3CCC12C (stereo not drawn),-3.6%,-0.2%,2.0%,.,3.0%
O=c1cc(N2CCCCC2)c(-c2ccccc2)nn1Cc1ccc(Cl)cc1,?,0.3%,?,?,-4.5%
CCC(=O)N(CCC(c1ccccc1)c1ccco1)Cc1cccs1 (stereo not drawn),0.5%,0.6%,12.2%,-7.0%,3.6%
Cc1ccc(NS(=O)(=O)c2cccc(C(=O)NC3CCN(Cc4ccccc4)CC3)c2)cc1,-13.9%,2.4%,?,.,-7.8%
